# Source: PubChem BioAssay
# Values joined by “and” are separate entries in the source; they are usually repeats but may differ in a detail not shown here. Equal values may be shown once. Inconclusive results are not listed. Active and inactive are the calls of the source.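 How the source made its calls, unless noted: active means normalized viability below 100% at a tested concentration; inactive means the rest.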
# How the values were obtained:
# [1] = growth inhibition of DIPG glioma cells, dose response, cell-based, SU-DIPG-XVII, MIPE5.0, CellTiter-Glo, qHTS (AID 1347060; cut-off not given, nearly all actives have AC50 up to about 26 µM;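 on AC50: cells exposed to compound for 48 hours before viability readout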); conditions: SU-DIPG-XVII viability, CellTiter-Glo ATP luminescence
# [2] = growth inhibition of DIPG glioma cells, dose response, cell-based, SU-DIPG-XIII, MIPE4.0, CellTiter-Glo, qHTS (AID 1347061; cut-off not given, nearly all actives have AC50 up to about 37 µM;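 further: cells exposed to compound for 48 hours before readout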); conditions: SU-DIPG-XIII viability, CellTiter-Glo ATP luminescence
# [3] = growth inhibition of DIPG glioma cells, dose response, cell-based, JHH-DIPG-1, MIPE4.0, CellTiter-Glo, qHTS (AID 1347062; cut-off not given, nearly all actives have AC50 up to about 27 µM;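 on AC50: cells exposed to compound for two days before readout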); conditions: JHH-DIPG-1 viability, CellTiter-Glo ATP luminescence
# [4] = growth inhibition of DIPG glioma cells, dose response, cell-based, SU-DIPG-IV, MIPE4.0, CellTiter-Glo, qHTS (AID 1347063; cut-off not given, nearly all actives have AC50 up to about 30 µM;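 further: compound exposure lasted 48 hours before the viability readout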); conditions: SU-DIPG-IV viability, CellTiter-Glo ATP luminescence
# [5] = growth inhibition of DIPG glioma cells, dose response, cell-based, SU-DIPG-XIII, MIPE5.0, CellTiter-Glo, qHTS (AID 1347064; cut-off not given, nearly all actives have AC50 up to about 23 µM;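 on AC50: cells exposed to compound for 48 hours before the viability read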); conditions: SU-DIPG-XIII viability, CellTiter-Glo ATP luminescence
# [6] = viability loss in pontine glioma line – cell-based, SU-DIPG-XXV, MIPE5.0, CellTiter-Glo, qHTS, dose response (AID 1347065; cut-off not given, nearly all actives have AC50 up to about 26 µM;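 further: cells exposed to compound for 48 hours before ATP readout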); conditions: CellTiter-Glo ATP luminescence
# [7] = SU-DIPG-VI glioma cell viability, MIPE4.0 library, CellTiter-Glo luminescence, qHTS (AID 1347066; cut-off not given, nearly all actives have AC50 up to about 30 µM;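 further: cells exposed to compound for 48 hours before readout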); conditions: CellTiter-Glo ATP luminescence
# [8] = JHH-DIPG-1 glioma cell viability, MIPE5.0 library, CellTiter-Glo luminescence, qHTS (AID 1347067; cut-off not given, nearly all actives have AC50 up to about 26 µM;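 further: cells exposed to compound for 48 hours before readout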); conditions: JHH-DIPG-1 glioma viability, CellTiter-Glo ATP luminescence
# [9] = SU-DIPG-XXV glioma cell viability, MIPE5.0 library, qHTS (AID 1347068; cut-off not given, nearly all actives have IC50 up to about 30 µM;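 on IC50: cells exposed to compound for 48 hours before viability readout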)
# [10] = sensitizers of A549 cells to miR-34 induction, primary screen, imaging, A549 dox-inducible miR-34, nuclei and caspase counts (AID 1347080;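 active means compounds whose cell count with miR-34 switched on is under 0.7 times the count with it off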); conditions: A549 miR-34 inducible, Hoechst nuclei count, 48 h
# [11] = modifiers of HSF1 nuclear foci, imaging, Selleck Cancer Library (AID 1347162; in the data active means plate-normalised HSF1 focus index below about 0.46); conditions: human cells, at 10 µM; SSMD: measured here: HSF1 foci SSMD mean; cell count: measured here: cell number; plate-normalised HSF1 focus index: stronger effect = lower value
# [12] = survival rescue of mitochondrial mutant cells in low glucose, primary screen, MELAS cybrids, Rieske KO mouse fibroblasts, CellTiter-Glo (AID 1508586;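 active means mean z-score across replicates of 1.96 or higher in either the MELAS or the Rieske mutant cell line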;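 further: z relative to plate mean and SD of compound and empty wells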)
# [13] = ovarian cancer cell viability with rucaparib, profiling panel, oncology-focused library, rucaparib conditional (AID 1508598); conditions: patient-derived ovarian cancer cells, CellTiter-Glo viability, 144 h, stronger effect = lower value
# [14] = stronger effect = lower value, cell number ratio, induced over uninduced
# [15] = measured here: relative caspase fold change +Dox/-Dox
# [16] = measured here: total cells with miR-34 induction, stronger effect = lower value
# [17] = measured here: total cells without miR-34 induction
# [18] = MELAS cybrid survival, CellTiter-Glo 48 h, stronger effect = higher value
# [19] = Rieske KO mouse fibroblast survival, CellTiter-Glo 72 h
structure (smiles),measurement,setting,value
Cn1cc(-c2ccc3nnc(Sc4ccc5ncccc5c4)n3n2)cn1,outcome,[1],inactive
same,outcome,[2],inactive
same,outcome,[3],inactive
same,outcome,[4],inactive
same,outcome,[5],inactive
same,outcome,[6],inactive
same,outcome,[7],inactive
same,outcome,[8],inactive
same,outcome,[9],inactive
same,fold change,[10]; [14],0.884 (inactive)
same,fold change,[10]; [15],0.78
same,cell count,[10]; [16],7210
same,cell count,[10]; [17],8160
same,SSMD,[11],1.79
same,cell count,[11],7530
same,plate-normalised HSF1 focus index,[11],1.11 (inactive)
same,z-score,[12]; [18],-0.396 (inactive)
same,z-score,[12]; [19],0.75
same,viability,"[13]; at 0.000305 µM, OCI-C5x cells, with rucaparib 10 µM, 100% = cells with rucaparib alone",127% (inactive)
same,viability,"[13]; at 0.000305 µM, OCI-C5x cells, without rucaparib",127% (inactive)
same,viability,"[13]; at 0.000305 µM, OCI-P5x cells, with rucaparib 20 µM, 100% = cells with rucaparib alone",97.6% (active)
same,viability,"[13]; at 0.000305 µM, OCI-P5x cells, without rucaparib",94.3% (active)
same,viability,"[13]; at 0.00122 µM, OCI-C5x cells, with rucaparib 10 µM, 100% = cells with rucaparib alone",135% (inactive)
same,viability,"[13]; at 0.00122 µM, OCI-C5x cells, without rucaparib",125% (inactive)
same,viability,"[13]; at 0.00122 µM, OCI-P5x cells, with rucaparib 20 µM, 100% = cells with rucaparib alone",111% (inactive)
same,viability,"[13]; at 0.00122 µM, OCI-P5x cells, without rucaparib",98.6% (active)
same,viability,"[13]; at 0.00488 µM, OCI-C5x cells, with rucaparib 10 µM, 100% = cells with rucaparib alone",132% (inactive)
same,viability,"[13]; at 0.00488 µM, OCI-C5x cells, without rucaparib",125% (inactive)
same,viability,"[13]; at 0.00488 µM, OCI-P5x cells, with rucaparib 20 µM, 100% = cells with rucaparib alone",112% (inactive)
same,viability,"[13]; at 0.00488 µM, OCI-P5x cells, without rucaparib",102% (inactive)
same,viability,"[13]; at 0.0195 µM, OCI-C5x cells, with rucaparib 10 µM, 100% = cells with rucaparib alone",126% (inactive)
same,viability,"[13]; at 0.0195 µM, OCI-C5x cells, without rucaparib",122% (inactive)
same,viability,"[13]; at 0.0195 µM, OCI-P5x cells, with rucaparib 20 µM, 100% = cells with rucaparib alone",110% (inactive)
same,viability,"[13]; at 0.0195 µM, OCI-P5x cells, without rucaparib",103% (inactive)
same,viability,"[13]; at 0.0781 µM, OCI-C5x cells, with rucaparib 10 µM, 100% = cells with rucaparib alone",120% (inactive)
same,viability,"[13]; at 0.0781 µM, OCI-C5x cells, without rucaparib",124% (inactive)
same,viability,"[13]; at 0.0781 µM, OCI-P5x cells, with rucaparib 20 µM, 100% = cells with rucaparib alone",103% (inactive)
same,viability,"[13]; at 0.0781 µM, OCI-P5x cells, without rucaparib",110% (inactive)
same,viability,"[13]; at 0.313 µM, OCI-C5x cells, with rucaparib 10 µM, 100% = cells with rucaparib alone",126% (inactive)
same,viability,"[13]; at 0.313 µM, OCI-C5x cells, without rucaparib",123% (inactive)
same,viability,"[13]; at 0.313 µM, OCI-P5x cells, with rucaparib 20 µM, 100% = cells with rucaparib alone",107% (inactive)
same,viability,"[13]; at 0.313 µM, OCI-P5x cells, without rucaparib",106% (inactive)
same,viability,"[13]; at 1.25 µM, OCI-C5x cells, with rucaparib 10 µM, 100% = cells with rucaparib alone",131% (inactive)
same,viability,"[13]; at 1.25 µM, OCI-C5x cells, without rucaparib",124% (inactive)
same,viability,"[13]; at 1.25 µM, OCI-P5x cells, with rucaparib 20 µM, 100% = cells with rucaparib alone",105% (inactive)
same,viability,"[13]; at 1.25 µM, OCI-P5x cells, without rucaparib",104% (inactive)
same,viability,"[13]; at 5 µM, OCI-C5x cells, with rucaparib 10 µM, 100% = cells with rucaparib alone",157% (inactive)
same,viability,"[13]; at 5 µM, OCI-C5x cells, without rucaparib",114% (inactive)
same,viability,"[13]; at 5 µM, OCI-P5x cells, with rucaparib 20 µM, 100% = cells with rucaparib alone",91.5% (active)
same,viability,"[13]; at 5 µM, OCI-P5x cells, without rucaparib",100% (inactive)
C=C1C(=O)O[C@@H]2[C@H]3O[C@]3(C)CC/C=C(\C)CC[C@@H]12,AC50,[1],9.34 µM (active)
same,AC50,[2],16.6 µM (active)
same,AC50,[3],14.8 µM (active)
same,AC50,[4],7.43 µM (active)
same,AC50,[5],4.68 µM (active)
same,AC50,[6],7.42 µM (active)
same,AC50,[7],3.72 µM (active)
same,AC50,[8],6.61 µM (active)
same,IC50,[9],16.6 µM (active)
same,fold change,[10]; [14],0.927 (inactive) and 0.781 (inactive)
same,fold change,[10]; [15],1.09 and 1.49
same,cell count,[10]; [16],4920 and 316
same,cell count,[10]; [17],5310 and 404
same,z-score,[12]; [18],2.28 (active)
same,z-score,[12]; [19],-0.174
O=C(Nc1c(Cl)cncc1Cl)c1ccc(OC(F)F)c(OCC2CC2)c1,outcome,[1],inactive
same,outcome,[2],inactive
same,outcome,[3],inactive
same,outcome,[4],inactive
same,outcome,[5],inactive
same,outcome,[6],inactive
same,outcome,[7],inactive
same,outcome,[8],inactive
same,outcome,[9],inactive
same,fold change,[10]; [14],0.886 (inactive)
same,fold change,[10]; [15],1.06
same,cell count,[10]; [16],8020
same,cell count,[10]; [17],9050
same,z-score,[12]; [18],-0.193 (inactive)
same,z-score,[12]; [19],-1.74
